Laboratory results published in PubChem BioAssay AID1845227 (National Center for Advancing Translational Sciences (NCATS), 2023).
Records with an inconclusive call do not appear. Active and inactive are the calls of the source. The call rests on the fitted dose curve; in most records, active means well fitted inhibition curve with a large enough effect; inconclusive means small, poorly fitted or top-dose-only effect; inactive means no such curve, though single readings can be large or run the other way.

Each compound was assayed against Luciferin 4-monooxygenase (Photinus pyralis) (UniProt P08659) (assay: Confirmatory firefly luciferase (FLuc) qHTS assay for identification of artifact compounds). Details: purified FLuc enzyme, luminescence, 5 min; series mostly up to 38.9 µM.
Summary of the method: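 Compounds were preincubated 15 min at room temperature with 10 uM D-luciferin and 10 uM ATP in Tris acetate pH 7.6. 10 nM Photinus pyralis luciferase was then added, and luminescence was read after 5 min.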

Potency, inactive:
CCOC(=O)c1ccc(N2C(=O)c3n[nH]c(-c4ccco4)c3C2c2ccc(C)cc2)cc1 (stereo unspecified)
Cc1cn2c(=O)cc(COC(=O)c3cccc(NC(=O)c4ccccc4C)c3)nc2s1
Cc1ccc(-c2nc(S(=O)(=O)c3ccc(Cl)cc3)c(N3CCCCC3)o2)cc1
Cc1ccccc1NS(=O)(=O)c1ccc2[nH]c3c(c2c1)CCCCC3
CCc1ccccc1NC(=O)c1nc(-c2ccncc2)no1
Nc1ccc(F)cc1F
CCOc1ccc2c(c1)C(C)=CC(C)(C)N2
COc1ccc(-c2nnc3n2N=C(c2cc(OC)ccc2OC)CS3)c(OC)c1
O=C(NCc1ccccc1)c1cnc2sc(N3CCCC3)nn2c1=O
CC(C)(C)OC(=O)N1CCN(c2ccc(NCc3ccc(-c4ccc(C#N)cc4)nc3)cc2)CC1
O=C(Nc1cc(Cl)ccc1Cl)c1cc(S(=O)(=O)NCCc2ccccc2)ccc1F
CCN(C(=O)Cn1nc(Cc2cccnc2)c2ccccc2c1=O)c1cc(C)ccc1C
CCC(CC)c1nn2c(=O)cc(COc3ccc(NC(=O)c4ccccc4C)cc3)nc2s1
CCCc1cc(=O)[nH]c(SCc2nc(-c3ccccc3F)no2)n1
CCOC(=O)c1ccccc1Nc1cc(C)nc2nc(-c3ccco3)nn12
COc1ccc(OC)c(NC(=O)CC(=O)Nc2ccc3nc4n(c(=O)c3c2)CCCCC4)c1
CCOC(=O)c1c(S(=O)(=O)NCC(=O)N2CCN(c3cc(C)ccc3C)CC2)c(C)n(C)c1C
Cc1nc(CC(=O)Nc2ccc(C)c(C)c2)cs1
COc1ccc(-c2ccc(=O)n(CC(=O)Nc3ccc(OC)c(OC)c3)n2)cc1
CC1(C)OC2CC(=O)OCC23C1CC(=O)C1(C)C3CC[C@@]2(C)[C@H](c3ccoc3)OC(=O)C3OC312 (stereo partly specified)
COc1ccc(C2N(Cc3ccccc3)C(=O)c3ccccc3N2C)cc1COc1ccc(NC(C)=O)cc1 (stereo unspecified)
